# Measured values published in PubChem BioAssay (NCATS).
# Records with an inconclusive call do not appear. Activity calls are given as the source filed them. Calls come from the whole dose curve; as a rule, active = well fitted inhibition curve with a large enough effect; inconclusive = small, poorly fitted or top-dose-only effect; inactive = flat fitted curve, though single readings scatter.
# Test system: HEK293
# Assay: Cytotoxic Profiling of Annotated Libraries Using Quantitative High-Throughput Screening (AID 1296008); note: nearly all actives have a fitted effect of over 60% in size
# Details: Five cell lines viability, CellTiter-Glo ATP luminescence, 48-72 h; max response: hits give low values
# How it was run: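 Compounds were pin-transferred onto cells and incubated 48 or 72 hr at 37 degree Celsius, 95% humidity. CellTiter-Glo was added, plates sat 10 min at room temperature, then ATP-coupled luminescence was imaged as the viability read-out.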
# % is set by controls: 0 for no effect and ±100 for the full control effect; potency is the fitted concentration of half-maximal effect.
Compound,max response,Potency,outcome
COc1cc2oc(-c3ccc(O)cc3O)cc2c(OC)c1CC=C(C)C,3% (inactive),–,–
CC1(C)CC[C@]2(C(=O)O[C@@H]3O[C@H](CO)[C@@H](O)[C@H](O)[C@H]3O)CC[C@]3(C)C(=CCC4[C@@]5(C)C[C@@H](O)[C@H](O)C(C)(C)C5CC[C@]43C)C2[C@@H]1O (stereo not given in full),0.957% (inactive),–,–
C=CC(C)(CC/C=C(\C)C(=O)OC)OC1OC(COC(=O)CC(C)(O)CC(=O)O)C(OC2OC(CO)C(O)C(O)C2O)C(O)C1O (stereo not given),-1.61% (inactive),–,–
COc1cc(N2CCOCC2)ccc1Nc1ncc(Cl)c(Nc2ccccc2NS(C)(=O)=O)n1,–,1840 nM (active),–
Cc1nc(C)c(-c2ccc(C3CCC(CC(=O)O)CC3)cc2)nc1C(N)=O (stereo not given),-0.422% (inactive),–,–
CC/C=C\C/C=C\C/C=C\CCCCCCCC(=O)OCC(O)COC1OC(CO)C(O)C(O)C1O (stereo not given),-1.09% (inactive),–,–
C=C1CCCC2(C)CC3(OC)OC(=O)C(C)=C3CC12 (stereo not given),3.93% (inactive),–,–
CCC1C(=O)N(C)c2cnc(Nc3ccc(C(=O)NC4CCC(N5CCN(CC6CC6)CC5)CC4)cc3OC)nc2N1C(C)C (stereo not given),–,5.8 nM (active),–
COc1ccc(N(C)c2nc(C)nc3ccccc23)cc1,–,7.3 nM (active),–
CC1CCC2(C=O)C(CO)=CCCC2C1(C)CC(=O)O (stereo not given),-8.27% (inactive),–,–
Cc1cc(C(=O)N2CCCCc3ccccc32)ccc1CNC(=O)N1CCC[C@H]1C(=O)N(C)C,-0.739% (inactive),–,–
CC(C)CC(=O)OC1OC=C(CO[C@@H]2O[C@H](CO)[C@@H](O)[C@H](O)[C@H]2O)C2CC(O)C(O)(CO)C12 (stereo not given in full),-1.23% (inactive),–,–
CC(C)(O)c1ccc2c(c1)C(O)C[C@H]1[C@](C)(C(=O)O)CCC[C@]21C (stereo not given in full),0.619% (inactive),–,–
C=C1C(=O)O[C@@H]2C[C@H](C)[C@@]3(O)C=C(C(C)=O)[C@]4(CC3C[C@H]12)C(=O)O[C@H]1C[C@@H](C)C(CCC(C)=O)=CC[C@H]14 (stereo not given in full),-5.38% (inactive),–,–
CC(C)(F)C[C@@H](N[C@@H](c1ccc(-c2ccc(S(C)(=O)=O)cc2)cc1)C(F)(F)F)C(=O)NC1(C#N)CC1,-10.4% (inactive),–,–
C[C@@H]1O[C@@H](O[C@H]2[C@H](O[C@H]3[C@H](O)[C@@H](C(=O)O)O[C@@H](O[C@H]4CC[C@@]5(C)C(CC[C@]6(C)C5CC[C@]57OC[C@@]8(CCC(C)(C)CC85)[C@H](O)C[C@]76C)C4(C)C)[C@@H]3O[C@@H]3O[C@H](CO)[C@@H](O[C@@H]4OC[C@@H](O)[C@H](O)[C@H]4O)[C@H](O)[C@H]3O)O[C@H](CO)[C@H](O)[C@@H]2O)[C@H](O)[C@H](O)[C@H]1O (stereo not given in full),-0.169% (inactive),–,–
COC(=O)C1=COC(O[C@@H]2O[C@H](CO)[C@@H](O)[C@H](O)[C@H]2O)[C@H]2[C@@H]1[C@H](OC(=O)CCc1ccc(O)cc1)C[C@]2(C)O (stereo not given in full),0.992% (inactive),–,–
Cc1ccc(-c2ccc3c(ccc4sc5c(c43)NC[C@@H](C)NC5=O)n2)cn1,-21.3% (inactive),–,–
O=C(Nc1ccc(S(=O)(=O)Nc2nccs2)cc1)C(c1ccccc1)c1ccccc1,-0.0195% (inactive),–,–
Cc1cc(Nc2nc(NC(C)c3ncc(F)cn3)ncc2Cl)n[nH]1 (stereo not given),-3.92% (inactive),–,–

Compound,max response,Potency,outcome
C=C[C@]1(C)C[C@H](O)[C@@H]2[C@H](OC(=O)[C@@H]2C)C1/C(C)=C/O[C@@H]1O[C@H](CO)[C@@H](O)[C@H](O)[C@H]1O (stereo not given in full),-0.606% (inactive),–,–
COc1ccc2nc(S(=O)(=O)Cc3ncc(C)c(OC)c3C)[nH]c2c1,–,16400 nM (active),–
COc1ccc2c(OC)c3ccoc3nc2c1OC,-25.3% (inactive),–,–
C[C@@H]1CN(Cc2ccccc2)C[C@H]1c1nc2c(cnn2C2CCOCC2)c(=O)[nH]1,2.89% (inactive),–,–
O=C(CCc1ccccc1)N1CCC(O)(Cn2cnc3cc(Cl)ccc3c2=O)CC1,-25.5% (inactive),–,–
CCN1CCN(Cc2ccc(NC(=O)Nc3ccc(Oc4cc(NC)ncn4)cc3)cc2C(F)(F)F)CC1,-109% (inactive),–,–
CC1(C)CC[C@]2(C(=O)O)[C@H](O)C[C@]3(C)C(=CCC4[C@@]5(C)CC[C@H](O[C@@H]6O[C@H](CO[C@@H]7OC[C@H](O)[C@H](O)[C@H]7O[C@@H]7OC[C@@H](O)[C@H](O)[C@H]7O)[C@@H](O)[C@H](O)[C@H]6O[C@@H]6O[C@H](CO)[C@@H](O)[C@H](O)[C@H]6O)C(C)(C)C5CC[C@]43C)[C@@H]2C1 (stereo not given in full),-1.49% (inactive),–,–
CC(C)=CCC[C@](C)(O)[C@H]1CC[C@]2(C)[C@@H]1[C@H](O)CC1[C@@]3(C)CC[C@H](O)C(C)(C)[C@@H]3[C@@H](O[C@@H]3O[C@H](CO)[C@@H](O)[C@H](O)[C@H]3O[C@@H]3O[C@H](CO)[C@@H](O)[C@H](O)[C@H]3O)C[C@]12C (stereo not given in full),-11.9% (inactive),–,–
CC1(C)CCC2(C(=O)OC3OC(CO)C(O)C(O)C3O)CCC3(C)C(=CCC4C5(C)CCC(O)C(C)(C(=O)O)C5CCC43C)C2C1O (stereo not given),4.09% (inactive),–,–
COc1ccc(C(O)C(C)OC2OC(CO)C(O)C(O)C2O)cc1 (stereo not given),0.525% (inactive),–,–
Cc1cccc(-c2[nH]c(Cc3cccc(C(N)=O)c3)nc2-c2ccc3nccnc3c2)n1,–,–,inactive
C[C@@H]1O[C@@H](O[C@@H]2CO[C@@H](O[C@H]3CC[C@@]4(C)C(CC[C@]5(C)C4CC=C4[C@@H]6CC(C)(C)CC[C@]6(C(=O)O[C@@H]6O[C@H](CO)[C@@H](O)[C@H](O)[C@H]6O)CC[C@]45C)[C@]3(C)CO)[C@H](O)[C@H]2O[C@@H]2O[C@H](CO)[C@@H](O)[C@H](O)[C@H]2O)[C@H](O)[C@H](O)[C@H]1O (stereo not given in full),1.34% (inactive),–,–
C[C@@H]1C[C@@H]([C@@H](O)C(C)(C)O)O[C@H]2C[C@@]3(C)C(=C12)C[C@H](O)[C@H]1[C@@]2(C)CCC(=O)C(C)(C)C2CC[C@@]13C (stereo not given in full),3.48% (inactive),–,–
COc1cc(C(=O)OC[C@@]2(O)CO[C@@H](O[C@H]3[C@H](Oc4ccc(C(=O)O)cc4OC)O[C@H](CO)[C@@H](O)[C@@H]3O)[C@@H]2O)ccc1O,-19.1% (inactive),–,–
C=CC1(C)C=C2CCC3C(C)(C)C(O[C@@H]4O[C@@H](CO)[C@H](O)[C@H]4O)CCC3(C)C2CC1O[C@@H]1O[C@H](C)[C@H](O)[C@H](O)[C@H]1O (stereo not given in full),-0.0102% (inactive),–,–
Cc1cc(C)c(CNC(=O)c2cc(-c3ccc(CN4CCOCC4)cc3)cc3c2cnn3C2CCCC2)c(=O)[nH]1,–,14800 nM (active),–
CC(CO)C1CCC2(C)CC3C(CO)CC(O)C3C(C)(O)C/C=C/12 (stereo not given),-10.5% (inactive),–,–
CC(=O)CCC1=C(C)C(O[C@@H]2O[C@H](CO)[C@@H](O)[C@H](O)[C@H]2O)C(O)CC1(C)C (stereo not given in full),0.019% (inactive),–,–
C[C@H](C/C=C/C(C)(C)O)[C@H]1CC[C@@]2(C)[C@@H]3[C@@H](O[C@@H]4O[C@H](CO)[C@@H](O)[C@H](O)[C@H]4O)C=C4C(CC[C@H](O)C4(C)C)[C@]3(C=O)CC[C@]12C (stereo not given in full),-5.89% (inactive),–,–
CC1=CC(=O)C2C(C)(C)CCC[C@]2(C)[C@H]1CO (stereo not given in full),1.55% (inactive),–,–
